Measured values as given in the supplement of paper PMC12350171.
Where a name gives a salt, the structure may show the parent alone.

Experiments:
Conditions in all cases: 20 µM
[1] = tested on: Salmonella enterica typhimurium; assay: growth AUC normalised to DMSO control (fraction of control); higher = less growth inhibition, active = hit call of the paper
Summary of the method: (§1)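 Three biological replicates were carried out, with OD578 read hourly for 24 h. Before inoculation at a starting OD578 of 0.01, pathogens were passaged anaerobically twice; plates were pre-reduced mGAM containing 20 μM compound and 1% DMSO, sealed with breathable membranes, and the Haemophilus parainfluenzae medium carried added hemin and NAD. Area under each growth curve was calculated by the trapezoidal rule up to the exponential-to-stationary transition and normalised to DMSO controls on the same plate.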

[2] = tested on: Shigella flexneri; assay: as above
Summary of the method: as §1

[3] = tested on: Vibrio cholerae; assay: as above
Summary of the method: as §1

[4] = tested on: Yersinia pseudotuberculosis; assay: as above
Summary of the method: as §1

[5] = tested on: P. vulgatus RND KO; assay: growth AUC normalised to DMSO control (median) (fraction of control); higher = less growth inhibition, active = hit call of the paper
Summary of the method: (§2)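 After two overnight anaerobic passages, strains were inoculated at OD578 0.01 into mGAM in 96-well plates containing approved-drug library compounds at 20 μM and 1% DMSO. Growth was followed by reading OD578 hourly for 24 h within an anaerobic incubator. Area under the curve, taken by the trapezoidal rule up to the start of stationary phase, was normalised to same-plate vehicle wells, and the median of three biological replicates is listed.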

[6] = tested on: P. vulgatus WT; assay: as above
Summary of the method: as §2

[7] = tested on: S. enterica typhimurium WT; assay: as above
Summary of the method: as §2

[8] = tested on: S. enterica typhimurium tolC KO; assay: as above
Summary of the method: as §2

Measured: growth AUC normalised to DMSO control
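For growth AUC normalised to DMSO control (median) in this document: active when median AUC fell below 0.1.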

CC(C)(C)NC[C@@H](O)COc1cccc2c1CCCC2=O [(+) Levobunolol hydrochloride]
inactive: [1] 0.982 | [2] 0.943 | [3] 0.978 | [4] 0.987 | [5] 0.999 | [6] 0.975 | [7] 0.993 | [8] 0.993

Cc1ccccc1OCC(O)CO (configuration not stated) [Mephenesin]
inactive: [1] 0.999 | [2] 1 | [3] 0.999 | [4] 0.994 | [5] 1.01 | [6] 1.01 | [7] 1 | [8] 1

Fc1ccc([C@@H]2CCNC[C@H]2COc2ccc3c(c2)OCO3)cc1 [Paroxetine hydrochloride]
inactive: [1] 0.995 | [2] 1 | [3] 0.94 | [4] 0.991 | [5] 0.997 | [6] 1.02 | [7] 0.998 | [8] 0.982

CCOC(=O)c1ccc(N)cc1 [Benzocaine]
inactive: [1] 1.02 | [2] 1.03 | [3] 1.07 | [4] 1.03 | [5] 1.04 | [6] 1.07 | [7] 1.01 | [8] 1.01

C[C@@H](c1ncncc1F)[C@](O)(Cn1cncn1)c1ccc(F)cc1F [Voriconazole]
inactive: [1] 0.984 | [2] 0.959 | [3] 0.955 | [4] 1 | [5] 1.02 | [6] 1.02 | [7] 1 | [8] 0.998

CCOc1ccccc1OCC1CNCCO1 (configuration not stated) [Viloxazine hydrochloride]
inactive: [1] 0.997 | [2] 0.979 | [3] 0.987 | [4] 0.961 | [5] 1 | [6] 0.985 | [7] 0.99 | [8] 0.995

C=CCN1CCCC1CNC(=O)c1cc2nn[nH]c2cc1OC (configuration not stated) [Alizapride hydrochloride]
inactive: [1] 1 | [2] 1 | [3] 1.01 | [4] 0.996 | [5] 0.998 | [6] 1 | [7] 1.02 | [8] 1

Cc1cccc(CN2CCN(C(c3ccccc3)c3ccc(Cl)cc3)CC2)c1 (configuration not stated) [Meclozine dihydrochloride]
inactive: [1] 0.989 | [2] 0.961 | [3] 0.885 | [4] 0.987 | [5] 1 | [6] 0.992 | [7] 1 | [8] 1

CC(Oc1c(Cl)cccc1Cl)C1=NCCN1 (configuration not stated) [Lofexidine]
inactive: [1] 1.01 | [2] 1 | [3] 1.01 | [4] 1.01 | [5] 1.02 | [6] 1.03 | [7] 1.02 | [8] 1

CCOC(=O)C1=C(C)NC(C)=C(C(=O)OCC)C1c1ccccc1/C=C/C(=O)OC(C)(C)C [Lacidipine]
inactive: [1] 1.01 | [2] 1 | [3] 1.02 | [4] 1.02 | [5] 1.07 | [6] 1.06 | [7] 1 | [8] 1

CCN(CC)CCOc1ccc(C(=C(Cl)c2ccccc2)c2ccccc2)cc1 [(Z,E) Clomiphene citrate]
inactive: [1] 1.02 | [2] 1.02 | [3] 1.01 | [4] 1.02 | [5] 0.902 | [6] 0.964 | [7] 1.01 | [8] 0.983

CCCCCN(C)CCC(O)(P(=O)(O)O)P(=O)(O)O [Ibandronate sodium]
inactive: [1] 0.982 | [2] 0.98 | [3] 0.992 | [4] 1.01 | [5] 0.998 | [6] 1.01 | [7] 0.99 | [8] 1

OC(c1cc(C(F)(F)F)nc2c(C(F)(F)F)cccc12)C1CCCCN1 (configuration not stated) [Mefloquine hydrochloride]
inactive: [1] 0.997 | [2] 0.975 | [3] 1 | [4] 0.99 | [5] 0.719 | [6] 0.777 | [7] 0.998 | [8] 0.948

c1ccc2c(c1)CCCC2C1=NCCN1 (configuration not stated) [Tetrahydrozoline hydrochloride]
inactive: [1] 0.981 | [2] 0.981 | [3] 0.991 | [4] 0.996 | [5] 0.997 | [6] 1 | [7] 0.996 | [8] 1

CNCC(O)c1ccc(O)c(O)c1 (configuration not stated) [Racepinephrine hydrochloride]
inactive: [1] 1.03 | [2] 1.02 | [3] 1.09 | [4] 1.04 | [5] 1.01 | [6] 1 | [7] 1.01 | [8] 1

CC[C@H]1OC(=O)[C@H](C)[C@@H](O[C@H]2C[C@@](C)(OC)[C@@H](O)[C@H](C)O2)[C@H](C)[C@@H](O[C@@H]2O[C@H](C)C[C@H](N(C)C)[C@H]2O)[C@](C)(O)C[C@@H](C)/C(=N\OCOCCOC)[C@H](C)[C@@H](O)[C@]1(C)O [Roxithromycin]
active: [1] 0.84 | [2] 0.82 | [3] 0.0242 | [5] 0.0176 | [6] 0.0119 | [8] 0.0779
inactive: [4] 0.954 | [7] 0.899

CC(C)(C)NC(=O)[C@H]1CC[C@H]2[C@@H]3CC[C@H]4NC(=O)C=C[C@]4(C)[C@H]3CC[C@]12C [Finasteride]
inactive: [1] 1.02 | [2] 1.02 | [3] 1.03 | [4] 1.01 | [5] 1.02 | [6] 1.04 | [7] 1.01 | [8] 0.895

CNC[C@H](O)[C@@H](O)[C@H](O)[C@H](O)CO [Meglumine]
inactive: [1] 1.02 | [2] 1 | [3] 1.04 | [4] 0.984 | [5] 1.01 | [6] 1.04 | [7] 1.01 | [8] 1

COc1cc(N)c(Cl)cc1C(=O)NC1CCN(CCCOc2ccc(F)cc2)CC1OC (configuration not stated) [Cisapride]
inactive: [1] 1 | [2] 1.01 | [3] 0.929 | [4] 0.989 | [5] 0.945 | [6] 0.941 | [7] 1 | [8] 0.947

CCOC1O[C@H]([C@@H](COCc2ccccc2)OCc2ccccc2)[C@H](OCc2ccccc2)[C@H]1O (some centres not stated) [Tribenoside]
inactive: [1] 1 | [2] 1.01 | [3] 1 | [4] 0.988 | [5] 0.946 | [6] 0.987 | [7] 1.01 | [8] 0.959

CCc1nn(CCCN2CCN(c3cccc(Cl)c3)CC2)c(=O)n1CCOc1ccccc1 [Nefazodone hydrochloride]
inactive: [1] 1 | [2] 0.985 | [3] 0.932 | [4] 1.01 | [5] 0.928 | [6] 0.922 | [7] 1 | [8] 0.894

CC(C)NCC(O)COc1ccc(COCCOC(C)C)cc1 (configuration not stated) [Bisoprolol hemifumarate]
inactive: [1] 1.03 | [2] 1.03 | [3] 1.05 | [4] 1.02 | [5] 1.02 | [6] 1.08 | [7] 1.01 | [8] 1.01

OCCN1CCN(CCCN2c3ccccc3C=Cc3ccccc32)CC1 [Opipramol dihydrochloride]
inactive: [1] 0.981 | [2] 0.962 | [3] 0.961 | [4] 0.996 | [5] 1.01 | [6] 1.01 | [7] 1 | [8] 0.968

CN[C@@H]1[C@H](O[C@H]2[C@H](O[C@H]3[C@H](O)[C@@H](O)[C@H](NC(=N)N)[C@@H](O)[C@@H]3NC(=N)N)O[C@@H](C)[C@]2(O)CO)O[C@@H](CO)[C@H](O)[C@H]1O [Dihydrostreptomycin sulfate]
inactive: [1] 0.994 | [2] 1.01 | [3] 1.02 | [4] 0.973 | [5] 0.999 | [6] 1.02 | [7] 0.992 | [8] 0.989

CC[C@H]1OC(=O)[C@H](C)[C@@H](O[C@H]2C[C@@](C)(OC)[C@@H](O)[C@H](C)O2)[C@H](C)[C@@H](O[C@@H]2O[C@H](C)C[C@H](N(C)C)[C@H]2O)[C@](C)(O)C[C@@H](C)C(=O)[C@H](C)[C@@H](O)[C@]1(C)O [Erythromycin]
inactive: [7] 0.811
active: [1] 0.74 | [2] 0.6 | [3] 0.0246 | [4] 0.767 | [5] 0.0145 | [6] 0.00909 | [8] 0.00339

CCN(CC)CCOC(=O)C(c1ccccc1)c1ccccc1 [Adiphenine hydrochloride]
inactive: [1] 0.974 | [2] 0.99 | [3] 1.01 | [4] 1 | [5] 1.03 | [6] 1.03 | [7] 0.995 | [8] 1

CN1C(=O)CC(c2ccccc2)C1=O (configuration not stated) [Phensuximide]
inactive: [1] 1.01 | [2] 1.04 | [3] 1.03 | [4] 1.02 | [5] 1.02 | [6] 1.04 | [7] 1 | [8] 0.993

CCN1CCC[C@H]1CNC(=O)c1c(O)c(Cl)cc(Cl)c1OC [Raclopride]
inactive: [1] 1 | [2] 0.983 | [3] 0.985 | [4] 0.951 | [5] 1.04 | [6] 1.04 | [7] 0.994 | [8] 1

Clc1ccc(C(Cn2ccnc2)OCc2c(Cl)cccc2Cl)c(Cl)c1 (configuration not stated) [Isoconazole]
inactive: [1] 0.997 | [2] 1.01 | [3] 0.949 | [4] 1.01 | [5] 0.95 | [6] 0.949 | [7] 0.995 | [8] 0.953
